From PubChem
Hits are enriched below; roughly 5.1% of the tested compounds scored in any of these assays.
Tau fibril FP: tau fibrillization inhibition (FP) | P10636 | K18 P301L tau heparin fibrillization, Alexa594 FP, 6 h | Potency, µM (series often up to 57.7 µM), most hits filed as inhibitors | 0.39% of 280,000 active; further: nearly all actives have a fitted effect of over 55% in size
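Compound effects on tau fibrillization are measured by Alexa 594 fluorescence polarization (ex 555, em 632 nm). K18 P301L tau is used at 15 uM with 0.24 uM labeled tracer, and 20 uM heparin induces aggregation over 6 hr at 37 C.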
Tau fibril ThT: blocks human tau fibril formation measured by thioflavin T. Potency, µM (series often up to 57.4 µM), hits mostly inhibitors. recombinant tau K18 P301L, heparin-induced fibrillization, ThT fluorescence. 2.1% of 270,000 active. AID 1460; further: nearly all actives have a fitted effect of over 55% in size
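Aggregation was driven by heparin (20 uM final) acting on recombinant tau […] bearing P301L in 100 mM sodium acetate pH 7; fibrils were detected with Thioflavin T.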
Tau fluor cs: counter-screen for tau fibril formation inhibitors; tau K18 P301L (four-repeat tau fragment) Alexa594 fluorescence, heparin fibrillization; Potency, µM (titrated, usually from 57.7 µM); 0.93% of 280,000 active; further: nearly all actives have a fitted effect of over 55% in size
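Human K18 P301L tau (15 uM unlabeled plus 0.24 uM Alexa 594-labeled, final) in 100 mM sodium acetate pH 7 was mixed with compound and 20 uM heparin and incubated 6 hr at 37 C.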
PNC inhibitor: inhibitors of perinucleolar compartment assembly. PC3M PTB-GFP, PNC prevalence imaging, 16 h; hits give low values. activity change (PNC), negative = inhibition, % at 10 µM. 3.1% of 140,000 active. AID 2417;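 active means readout at or below -70, meaning at least 70% loss of cells showing the perinucleolar compartment, a nuclear body marking cancer cells; inconclusive means readout between -30 and a set limit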
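Compounds are pinned in duplicate onto adhered PC3M cells stably expressing GFP-tagged PTB and incubated 16 h at 37 C. Cells are then fixed, nuclei stained with Hoechst, and PNC-positive cells counted.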
NPSR antag: antagonists of human neuropeptide S receptor cAMP signaling; Potency, µM (top dose mostly 38.3 µM), actives largely listed as inhibitors; 1% of 220,000 active; CHO-NPSR cells, cAMP TR-FRET, antagonist mode; Q6W5P4; further: nearly all actives have a fitted effect of over 50% in size
Target sequence (Q6W5P4 whole entry, looked up): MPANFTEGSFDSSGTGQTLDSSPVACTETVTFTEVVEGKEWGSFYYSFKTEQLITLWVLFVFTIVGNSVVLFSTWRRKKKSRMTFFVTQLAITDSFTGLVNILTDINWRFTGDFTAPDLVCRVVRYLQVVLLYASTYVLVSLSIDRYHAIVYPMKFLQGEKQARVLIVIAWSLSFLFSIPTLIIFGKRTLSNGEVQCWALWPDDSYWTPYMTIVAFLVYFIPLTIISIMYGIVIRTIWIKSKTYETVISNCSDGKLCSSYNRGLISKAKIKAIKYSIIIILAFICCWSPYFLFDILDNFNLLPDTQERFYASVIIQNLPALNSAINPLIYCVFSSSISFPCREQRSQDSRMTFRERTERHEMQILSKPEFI
JMJD2E inh: inhibitors of human JMJD2E histone demethylase. 1.6% of 230,000 active. JMJD2E catalytic domain, FDH-coupled NADH fluorescence (FDH is formaldehyde dehydrogenase). AID 2147. Potency, µM (highest dose often 57.1 µM), hits mostly inhibitors. B2RXH2; active means well fitted inhibition curve with a large enough effect, not every such curve was filed as active; inconclusive means small, poorly fitted or top-dose-only effect, or another doubt; inactive means no such curve, though single readings can be large or run the other way; further: nearly all actives have a fitted effect of over 50% in size
Target sequence (B2RXH2 1-337 limits assumed): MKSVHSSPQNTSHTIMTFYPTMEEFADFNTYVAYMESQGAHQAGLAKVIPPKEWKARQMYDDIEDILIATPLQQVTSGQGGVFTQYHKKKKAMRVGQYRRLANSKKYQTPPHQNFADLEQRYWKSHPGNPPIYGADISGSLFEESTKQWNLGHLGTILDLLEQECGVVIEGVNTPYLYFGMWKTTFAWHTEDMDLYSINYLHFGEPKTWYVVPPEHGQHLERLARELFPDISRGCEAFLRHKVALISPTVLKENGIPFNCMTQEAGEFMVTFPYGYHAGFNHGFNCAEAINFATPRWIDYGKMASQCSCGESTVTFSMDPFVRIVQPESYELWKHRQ
A number is an active result; – = inactive; ? = inconclusive; · = no result given; [ ] = dose if it differs, or a comment. Unless noted, the call rests on the fitted dose curve; in most records, active means well fitted curve in the direction sought with a large enough effect; inconclusive means small, poorly fitted or top-dose-only effect, or another doubt; inactive means no such curve, though single readings can be large; an effect the other way counts as inactive or inconclusive.

SMILES	Tau fibril FP	Tau fibril ThT	Tau fluor cs	PNC inhibitor	NPSR antag	JMJD2E inh
CC(C)c1ccc(/C=C2\CC/C(=C\C=N\N(C)C)C2=O)cc1	?	3.2µM	–	–	–	?
CN(C)c1ccc(/C=C(\C#N)c2nc(-c3ccc(Cl)c(Cl)c3)cs2)cc1	–	?	?	·	·	·
CCc1ccc(NC(=O)c2ccc(Cn3nc(N4CCN(c5ccccc5)CC4)ccc3=O)o2)cc1	–	?	–	·	·	·
CCc1n[nH]c(=S)n1/N=C/c1cc(OC)cc([N+](=O)[O-])c1O	–	5µM	–	·	–	–
O=C(NCCCn1ccnc1)c1cc(-c2ccc3c(c2)OCO3)on1	–	–	–	-91.4	–	–
Cc1oc(-c2ccccc2Cl)nc1CSCC(=O)NC1CCCC1	–	–	–	–	–	–
COc1ccc(Nc2nnc(SC(C(=O)Nc3ccc(OC)c(Cl)c3)c3ccccc3)s2)cc1 (centres undefined)	–	–	7.1µM[quencher]	–	–	–
CC(=O)C1=C(C)NC(SCC(=O)c2ccc(-c3ccccc3)cc2)=C(C#N)C1c1cccnc1 (centres undefined)	–	–	?	–	–	–
CCCCn1c(NC(=O)c2ccc(Br)o2)c(S(=O)(=O)c2ccccc2)c2nc3ccccc3nc21	?	18µM	–	–	10µM	?
CCOc1ccccc1NC(=O)CSc1nc2cc(OC)c(OC)cc2c2nc(CCn3c(C)nc4ccccc43)nn12	?	–	–	·	·	·
Cc1ccc(NC(=O)CN(CCc2ccccc2)S(=O)(=O)c2ccccc2)c(C)c1	–	–	–	·	·	·
CCn1c(C)nc2cc(C(=O)N/N=C/c3ccc(OC)cc3)ccc21	–	?	–	·	–	–
CCOC(=O)C1CCCN(C(=O)Cc2ccc(C)cc2)C1 (centres undefined)	–	–	–	?	–	–
O=C(NCC(c1ccco1)S(=O)(=O)c1ccc(Cl)cc1)c1ccccc1F (centres undefined)	–	–	–	·	·	·
O=C(/C=C/c1cccs1)c1ccc(NC(=O)c2cccc(Br)c2)cc1	?	7.1µM	?	–	–	–
CCOc1cc(CNc2ccc(N(C)C)cc2)cc(Br)c1OCC(=O)NC(C)(C)C	16µM	7.9µM	?	?	10µM	?
Cc1cc(N2CCOCC2)nc2ccc(NC(=S)N3CCCCC3C)cc12 (centres undefined)	–	11µM	16µM[quencher]	·	–	?
Nc1c(C(=O)Nc2nccs2)sc2nc(-c3cccs3)cc(C(F)(F)F)c12	–	–	–	–	–	?
COc1ccc(-c2[nH]c(-c3ccc(Cl)cc3)nc2SCC(=O)NCC2CCCO2)cc1 (centres undefined)	–	?	13µM[quencher]	·	·	·
COc1cccc(Nc2sc(C(=O)c3ccc(Cl)cc3)c(N)c2C(=O)NCc2ccc(C)cc2)c1	–	?	?	·	·	·
COc1ccc(-c2nn(-c3ccccc3)cc2/C=N/NC(=O)c2ccc(Br)o2)cc1	?	–	–	–	6.3µM	?
COC(=O)c1ccc(-c2nn(C)c(=O)c3ccccc23)cc1	–	–	–	-108	–	–
Nc1nc(SCC(=O)Nc2ccc(Oc3ccccc3)cc2)n[nH]1	–	–	–	?	–	–
CCCCc1ccc(-n2nc3ccc(NC(=O)c4cc5ccccc5o4)cc3n2)cc1	–	?	–	·	·	·
COc1ccc(N2CCN(c3oc(-c4ccccc4C)nc3S(=O)(=O)c3ccccc3)CC2)cc1	–	–	–	·	·	·
SMILES	Tau fibril FP	Tau fibril ThT	Tau fluor cs	PNC inhibitor	NPSR antag	JMJD2E inh
COc1ccc(-c2nc(SCC(=O)NC3CCCC3)c(-c3ccccc3)[nH]2)cc1OC	?	?	14µM[quencher]	·	·	·
CCOc1ccc(-n2nnc3c(=O)n(CC(=O)Nc4cc(C)on4)cnc32)cc1	–[0.0958 µM]	·	–[0.0958 µM]	·	–	–
Cc1cc(-c2ccc(C)c(S(=O)(=O)N(C)c3ccc(C)c(C)c3)c2)on1	?	–	?	·	·	·
Cc1cc2cc(OCC(=O)O)ccc2n1C	–	–	–	-112.6	–	?
CCOC(=O)c1c(/N=C/c2cc([N+](=O)[O-])ccc2O)sc(C)c1C	–	?	?	–	–	–
CCC1CCc2c(sc(NC(=O)C3c4ccccc4Oc4ccccc43)c2C(N)=O)C1 (centres undefined)	–	–	–	-94.9	–	?
Nc1n[nH]c(N)c1N=Nc1ccc(Cl)cc1	–	?	–	–	–	–
CCN(CC)S(=O)(=O)c1cccc(NC(=O)COC(=O)CCC(=O)c2ccc(F)cc2)c1	–	–	?	-82	–	–
Cc1ccc(NC(=O)Cn2cnc3sc(C(=O)O)c(C)c3c2=O)cc1Cl	–	–	–	·	·	·
COC(=O)c1sc(-c2ccccc2)cc1NC(=O)Nc1ccccc1Cl	?	–	–	·	·	·
O=C(O)c1cc(NN=Nc2ccc(Br)cc2)cc([N+](=O)[O-])c1	–	14µM	–	·	–	?
Cc1ccc(C2CC2C(=O)NNC(=S)Nc2ccc(Cl)cc2)cc1 (centres undefined)	–	–	–	-97	–	–
CCN(CC)CCOc1ccc(/C(=C(/Cl)c2ccccc2)c2ccccc2)cc1	–	?	–	·	10µM	?
CCOc1ccc(C(c2c(O)cc(C)n(CCOC)c2=O)N2CCN(c3ccccc3F)CC2)cc1 (centres undefined)	–	?	–	·	·	·
C(=Nc1ccc(Nc2ccccc2)cc1)c1ccc2ccccc2c1	?	7.9µM	8.9µM[quencher]	-83	–	–
Cc1ccc(Cl)cc1N1CCN(C(=O)Cc2c(C(=O)O)c(C)cn2C)CC1	–	–	–	·	·	·
CN1C(=O)C(CC(=O)O)S/C1=N\N=C\c1ccc(O)cc1O (centres undefined)	–	–	–	·	–	25.1µM
Cc1sc2c(c1C)c(=O)n(Cc1ccccc1)c(=O)n2CC(=O)Nc1cccc(Cl)c1	32µM	?	–	·	·	·
CN(C)c1ccc(/C=C2/C(=O)N(c3ccc([N+](=O)[O-])cc3)N=C2N2CCOCC2)cc1	–	16µM	?	–	–	–
O=C(c1cccs1)N1CCc2ccccc21	–	–	–	?	–	–
C=CCOc1ccc(/C=C2\SC(=S)N(C(C(=O)O)c3ccccc3)C2=O)cc1 (centres undefined)	–	22µM	–	·	–	–
CC(C)C(=O)N1CCN(c2ccc(NC(=O)c3ccc([N+](=O)[O-])o3)cc2Cl)CC1	–	?	–	·	3.16µM	–
COc1cccc(C2Nc3ccccc3-c3nnc(SCc4ccccc4)nc3O2)c1OC (centres undefined)	–	–	–	·	·	·
Nc1nonc1N/N=C\c1ccccc1	–	–	–	·	–	–
O=C(Nc1nnc(-c2ccc(F)cc2)s1)Nc1ccccc1F	–	·	–	·	–	–
